19 molecules from PubChem BioAssay (Tox21) can be followed below.

A short description of experiment [1]: qHTS assay for small molecules that induce genotoxicity in human embryonic kidney cells expressing luciferase-tagged ATAD5 (AID 651632). Note: nearly all actives have a fitted effect of over 15% in size. The procedure, abridged: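 Cells were seeded at 2,000 per well, dosed with compound, and incubated 16 hr at 37C in 5% CO2. Luciferase activity was then quantified after a 30 min room-temperature incubation with Amplite.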
A short description of experiment [2]: qHTS assay for small molecules that induce genotoxicity in human embryonic kidney cells expressing luciferase-tagged ATAD5 - cell viability (AID 651634; calls by dose curve; note: nearly all actives have a fitted effect of over 25% in size; note: potency is the fitted concentration of half-maximal effect). The procedure, abridged: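 Cells (HEK293T, luciferase-tagged ATAD5) are seeded at 2,000 per well, dosed with compound or DMSO vehicle, and incubated 15.5 hr at 37C and 5% CO2. CellTiter-Fluor is added for 30 min before fluorescence is measured.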

Experiment [3] can be described thus: qHTS assay for small molecule disruptors of the mitochondrial membrane potential - cell viability (AID 720634; calls by dose curve;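 note: human HepG2 liver cancer cells; series mostly up to about 83 µM; nearly all actives have a fitted effect of over 20% in size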). Put shortly: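 Cytotoxicity was measured by ATP quantitation in HepG2 wells that had first been treated with compound for 1 hr and stained with m-MPI dye; CellTiter-Glo incubation was 30 min at room temperature.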
Background: qHTS replaces the single test concentration by a dilution series.

The nature of experiment [4]: qHTS assay for small molecule disruptors of the mitochondrial membrane potential (AID 720635). Note: potency is the fitted concentration of half-maximal effect. The procedure, abridged: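 Mitochondrial membrane potential tracked with Mito-MPS dye, red aggregates (ex 540/em 590 nm) against green monomers (ex 490/em 535 nm). Compound treatment 1 hr at 37C, dye 30 min in HepG2.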
A short description of experiment [5]: qHTS assay to test for compound auto fluorescence at 590 nm (red) in HepG2 cells (AID 720674). Put shortly:
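We screened compounds on adherent HepG2 cells, incubating them for an hour at 37 C in 5% CO2 before reading emission at 590 nm under 540 nm excitation; values reflect equivalence to Rose Bengal sodium fluorescence.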

Experiment [6] in a line: qHTS assay to test for compound auto fluorescence at 535 nm (green) in HepG2 cells (AID 720675).
The nature of experiment [7]: qHTS assay to test for compound auto fluorescence at 460 nm (blue) in HEK293 cells (AID 720678). The procedure, abridged:
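Blue read-out at excitation 405 nm and emission 460 nm follows overnight compound exposure of HEK293 cells at 37C in 5% CO2. Activity is given as auto fluorescence equivalency to triamterene.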

The nature of experiment [8]: qHTS assay to test for compound auto fluorescence at 590 nm (red) in HEK293 cells (AID 720679). Put shortly:
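Red channel, Ex/Em 540/590nm; signal expressed as equivalency to Rose Bengal sodium. HEK293, 2,000 cells/well, 10% dialyzed FBS; 23 nL compound pinned after 4-5 hr attachment; overnight 37C/5% CO2 before reading.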

Experiment [9] is described as follows: qHTS assay for small molecule agonists of the p53 signaling pathway - cell viability (AID 651633; calls by dose curve; note: nearly all actives have a fitted effect of over 30% in size; note: potency is the fitted concentration of half-maximal effect). The procedure, abridged: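 Viability counter-read: CellTiter-Glo luminescence (30 min, room temperature) in the same p53RE-bla plates. These plates had been exposed to compounds for 16 h at 37 C.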

Structures are written as SMILES. Results filed as inconclusive are left out. Calls of active or inactive are those of the source. Unless noted, calls come from the whole dose curve; as a rule, active = well fitted curve in the direction sought with a large enough effect in the repeat runs; inconclusive = weak or mixed curves; inactive = no such curve, though single readings can be large; an effect the other way counts as inactive or inconclusive.

`CCC[C@@H]1C[C@@H](C(=O)N[C@@H]([C@H]2O[C@H](SC)[C@H](O)[C@@H](O)[C@H]2O)[C@H](C)Cl)N(C)C1`: the Potency entry in [1], in [2], in [3], in experiment [4], in experiment [5] and in [6] was “inactive” throughout. For the same molecule, the Potency entry in [7] and in [8] was “inactive” in each case.

Turning to `Clc1ccc(COC(Cn2ccnc2)c2ccc(Cl)cc2Cl)c(Cl)c1` (stereo not given), the Potency result in experiment [1], in experiment [2], in experiment [3], in [5], in experiment [6] and in [7] was “inactive” throughout. In addition, in experiment [8], the Potency entry is “inactive”.

For `COc1ccc(C2NC(=S)N3C(c4ccc(OC)c(OC)c4)NC(=S)N23)cc1OC` (stereo not given), the Potency entry in [1], in experiment [2], in [3], in experiment [4], in experiment [5] and in experiment [6] was “inactive” each time. Further, the Potency entry in experiment [7] and in experiment [8] was “inactive” each time.

With `CC(=O)[C@@]1(O)CC[C@H]2[C@@H]3C=C(Cl)C4=CC(=O)CC[C@]4(C)[C@H]3CC[C@@]21C`, the Potency entry in [1], in experiment [2], in experiment [3], in experiment [5], in [6] and in experiment [7] was “inactive” each time. Further, in [8], the Potency result is “inactive”.

As to `CCCCCCCCCCCCCCCC(=O)O[C@@H]1CC(C)=C(/C=C/C(C)=C/C=C/C(C)=C/C=C/C=C(C)/C=C/C=C(C)/C=C/C2=C(C)C[C@@H](OC(=O)CCCCCCCCCCCCCCC)CC2(C)C)C(C)(C)C1`, the Potency entry in experiment [1], in experiment [2], in experiment [3], in experiment [4], in experiment [5] and in [6] was “inactive” throughout. Moreover, the Potency result in experiment [7] and in experiment [8] was “inactive” each time.

For the molecule `CCCC1([C@H](O)C/C=C/[C@H]2[C@H](O)CC(=O)[C@@H]2CCCCCCC(=O)OC)CCC1`, the Potency result in [1], in experiment [5], in experiment [6], in experiment [7] and in experiment [8] was “inactive” in each case. In addition, the Potency in [9] was 29.8 µM (active).

With `CCCCCCCCCCCCCCCCOCCOCCOCCOCCOCCOCCOCCOCCOCCOCCOCCOCCOCCOCCOCCOCCOCCOCCOCCOCCO`, the Potency result in experiment [1], in [5], in experiment [6], in experiment [7] and in experiment [8] was “inactive” each time. Besides, the values for the Potency in [9] and in experiment [4] were 6.68 µM (active) and 23.7 µM (active), respectively.

`CCCCCCCCCCCCCCCCCC[N+](C)(C)CCC[Si](OC)(OC)OC`: the Potency result in experiment [1], in [2], in experiment [3], in [5], in experiment [6] and in [7] was “inactive” throughout. Further, the Potency entry in [8] is “inactive”.

With `CCC(=O)O[C@@H]1CC(=O)O[C@H](C)C/C=C/C=C/[C@H](O)[C@H](C)C[C@H](CC=O)[C@H](O[C@@H]2O[C@H](C)[C@@H](O[C@H]3C[C@@](C)(O)[C@@H](OC(=O)CC)[C@H](C)O3)[C@H](N(C)C)[C@H]2O)[C@H]1OC`, the Potency entry in experiment [1], in experiment [2], in experiment [3], in experiment [4], in experiment [5] and in [6] was “inactive” throughout. Also, the Potency entry in experiment [7] and in experiment [8] was “inactive” throughout.

Turning to `C=Cc1c(C)c2cc3nc(cc4[nH]c(cc5nc(cc1[nH]2)C(C)=C5CCC(=O)OC)c(CCC(=O)O)c4C)[C@@]1(C)C3=CC=C(C(=O)OC)[C@H]1C(=O)OC`, the Potency entry in experiment [1], in experiment [3], in experiment [5], in experiment [6], in [7] and in [8] was “inactive” in each case. The Potency in experiment [4] was 1.88 µM (active).

Consider `CNC(C)[C@@H]1CC[C@@H](N)[C@@H](O[C@H]2[C@H](O)[C@@H](O[C@H]3OC[C@](C)(O)[C@H](NC)[C@H]3O)[C@H](N)C[C@@H]2N)O1` (stereo not given in full), for which the Potency result in [5], in experiment [6], in experiment [7] and in [8] was “inactive” each time.

For `CCCCC[C@H](O)/C=C/[C@H]1[C@H](O)CC(=O)[C@@H]1CCCCCCC(=O)O`, the Potency result in experiment [1], in experiment [2], in [3], in [5], in [6] and in [7] was “inactive” each time. Besides, the Potency entry in experiment [8] was “inactive”.

For `O=C(O)C1CCCN1` (stereo not given), the Potency result in [9], in [2], in experiment [3], in experiment [4], in [5] and in experiment [6] was “inactive” each time. In addition, the Potency entry in experiment [7] and in [8] was “inactive” throughout.

On to `NC(=O)OC[C@@H]1[C@H](NC(=O)/C(=N\OCC(=O)O)c2csc(N)n2)C(=O)N1S(=O)(=O)O`, for which the Potency entry in [9], in [2], in experiment [3], in experiment [4], in experiment [5] and in [6] was “inactive” each time. Also, the Potency result in experiment [7] and in experiment [8] was “inactive” throughout.

For `CC(=O)Oc1cc(C)c(OC(C)=O)c2ccccc12`, the Potency result in experiment [1], in experiment [2], in experiment [3], in experiment [5], in experiment [6] and in experiment [7] was “inactive” each time. Moreover, in [8], the Potency result is “inactive”.

In the case of `CO[C@H]1C[C@H](O[C@@H]2/C(C)=C/C[C@@H]3C[C@@H](C[C@]4(CC[C@H](C)[C@@H](C5CCCCC5)O4)O3)OC(=O)[C@@H]3C=C(C)/C(=N/O)[C@H]4OC/C(=C\C=C\[C@@H]2C)[C@]43O)O[C@@H](C)[C@@H]1O`, the Potency entry in experiment [2], in experiment [3], in experiment [5], in [6], in experiment [7] and in [8] was “inactive” in each case.

As to `Cc1ccccc1`, the Potency entry in [6], in experiment [7] and in [8] was “inactive” throughout.

Turning to `C#C[C@]1(O)CC[C@H]2[C@@H]3CCC4=C/C(=N/O)CC[C@@H]4[C@H]3CC[C@@]21CC`, the Potency entry in experiment [9], in experiment [3], in experiment [5], in experiment [6], in experiment [7] and in [8] was “inactive” in each case. The Potency in experiment [4] was 10.6 µM (active).

`CCc1ccc2c(c1)N(CC(C)CN(C)C)c1ccccc1S2` (stereo not given): the Potency entry in [1], in [3], in experiment [5], in experiment [6], in [7] and in experiment [8] was “inactive” throughout. Also, in [2], the Potency was 33.5 µM (active).
